Results from PubChem BioAssay (NCATS).
“And” between values parts separate entries of the source, which are not always exact repeats. Identical values can stand only once. Values without a mark were called inactive. Records with an inconclusive call do not appear. Where a call stands in place of a potency, no number is given. The source made the active and inactive calls. Unless noted, the call rests on the fitted dose curve; in most records, active means well fitted curve in the direction sought with a large enough effect; inconclusive means small, poorly fitted or top-dose-only effect, or another doubt; inactive means no such curve, though single readings can be large; an effect the other way counts as inactive or inconclusive.

What was measured:
[1] = Cell Viability - Hek293 (AID 427;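 active means compounds whose dose-response curve shows a full or clear partial loss of cell viability, called from curve shape rather than a numeric limit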;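 further: potency means the concentration at half of the fitted maximal effect; cells exposed to compound for 40 hours at 37 °C before reading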); conditions: qHTS
Outline: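 AC50 values derive from Hill-modelled concentration-response of ATP-based luminescence, normalized between DMSO-only and 100 uM tamoxifen controls. Cells were exposed in complete culture medium for 40 hr at 37 °C before detection.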

[2] = Cellular Toxicity (caspase-3) NIH 3T3 (AID 666);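 further: caspase signal read after 16 h compound exposure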
Outline: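 Concentration-response qHTS in NIH 3T3 mouse fibroblasts scores caspase-3/7 activation as rising luminescence after 16 hr compound exposure. Signals are scaled between DMSO-only and 100 uM tamoxifen.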

[3] = Cell Viability - LYMP2-024 (AID 988); further: nearly all actives have a fitted effect of over 60% in size
Outline: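 Acute toxicity is measured as concentration-dependent loss of intracellular ATP in a human lymphoblastoid line treated 24 hours at 37 C. Luciferase luminescence quantifies ATP; AC50 values come from standard Hill-equation modelling.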

[4] = Cell Viability - LYMP1-002 - Assay at 24 hr (AID 993)
Outline: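 qHTS, LYMP1-002 lymphoblastoid, 24 h cpd, 37 C, CellTiter-Glo ATP luminescence; AC50 via Hill eq.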

[5] = target: Peroxisome proliferator-activated receptor gamma (Homo sapiens) (UniProt P37231); experiment: qHTS assay for small molecule agonists of peroxisome proliferator-activated receptor gamma signaling (AID 588536; active means well fitted curve in the direction sought with a large enough effect in the signal ratio, with a control signal flat, not every such curve was filed as active; the % refers to the signal ratio)
Outline: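 HEK293 UAS-bla reporter line, 1% charcoal/dextran FBS; titration, 16 h, 37 C; CCF4 loading 2 h RT; fluorescence 460/530 nm. Normalized to rosiglitazone 2 uM = 100%, DMSO = 0%.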

[6] = target: Thyroid hormone receptor beta (Homo sapiens) (UniProt P10828); experiment: qHTS assay for small molecule agonists of thyroid hormone receptor beta signaling (AID 588545; calls by dose curve)
Outline: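 Agonist-mode beta-lactamase reporter assay, HEK 293 cells, 2% charcoal/dextran FBS; cells plated 4 hrs, compound 18 hrs at 37 C, CCF4 2 hrs RT. Normalized to 10 nM T3 (100%) and DMSO (0%); Hill fit gives EC50, efficacy.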

[7] = target: Voltage-gated inwardly rectifying potassium channel KCNH2 (Homo sapiens) (UniProt Q12809); experiment: qHTS Assay for Small Molecule Inhibitors of the Human hERG Channel Activity (AID 588834);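 further: top concentration of the series differs between compounds; lower thallium flux fluorescence means stronger hERG block; nearly all actives have a fitted effect of over 50% in size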
Outline: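 Blockade is seen as reduced FluxOR thallium-flux fluorescence in U2OS cells expressing hERG from a BacMam construct, in Opti-MEM with 2% FCS. Concentration-response data fitted to the Hill equation for AC50.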

[8] = target: Tumor necrosis factor (Homo sapiens) (UniProt P01375); experiment: qHTS assay to identify small molecules that stimulate Tumor Necrosis Factor-alpha (TNF-alpha) secretion (AID 651757; active means well fitted curve in the direction sought with a large enough effect in the signal ratio; the % refers to the signal ratio)
Outline: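 Secreted TNF-alpha from compound-treated THP-1 cells (17 hrs, 37 C) was quantified with a homogeneous time-resolved fluorescence antibody assay.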

[9] = target: Nuclear receptor ROR-gamma (Homo sapiens) (UniProt P51449); experiment: qHTS assay for small molecule antagonists of the retinoid-related orphan receptor gamma (ROR-gamma) signaling pathway (AID 651802);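 further: CHO cells with doxycycline-induced ROR-gamma expression; luciferase reporter luminescence driven by ROR response element; series mostly up to about 92 µM; nearly all actives have a fitted effect of over 60% in size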
Outline: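 Antagonism is scored as a fall in luminescence from a RORE-luciferase reporter in CHO cells expressing ROR under a TET-inducible promoter, measured 16hr after doxycycline induction in the presence of compound.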

[10] = target: Cytochrome P450 2D6 (Homo sapiens) (UniProt P10635); experiment: qHTS for inhibitors of CYP2D6 against the NCATS DSHEA and TCM libraries (AID 1919972); further: potency means the concentration at half of the fitted maximal effect
Outline: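 Steps: enzyme plus luciferin substrate dispensed; test substances pinned; 15 min RT; 1x NADPH regenerating solution added, 30–45 min RT protected from light; detection reagent, 30 min RT; luminescence measured. Minus-enzyme wells as background.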

[11] = target: Cytochrome P450 2C9 (Homo sapiens) (UniProt P11712); experiment: qHTS for inhibitors of CYP2C9 against the NCATS DSHEA and TCM libraries (AID 1919973); further: potency means the concentration at half of the fitted maximal effect
Outline: (§1)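 Light output from converted D-luciferin reports remaining CYP activity. Compounds preincubate with enzyme and substrate for 15 min; NADPH regeneration (1x final) runs the reaction for 30-45 min.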

[12] = target: Cytochrome P450 2C19 (Homo sapiens) (UniProt P33261); experiment: qHTS for inhibitors of CYP2C19 against the NCATS DSHEA and TCM libraries (AID 1919974);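 further: luminescence from luciferin released by CYP2C19 oxidation of a pro-luciferin substrate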; further: potency means the concentration at half of the fitted maximal effect
Outline: as §1

[13] = target: Nuclear receptor subfamily 1 group I member 2 (Homo sapiens) (UniProt O75469); experiment: Dual reporter qHTS for agonist of Pregnane X Receptor (hPXR) against the NCATS DSHEA and TCM libraries: Luminescence readout (AID 1920059); further: potency means the concentration at half of the fitted maximal effect
Outline: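 hPXR-Luc HepG2 cells, 2000/well in 5% charcoal-stripped FBS medium, attached 5 h, then exposed 24 h at 37C to compounds. Viability by CellTiter-Fluor, then luciferase luminescence with ONE-Glo.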

[14] = target: Bile acid receptor (Homo sapiens) (UniProt Q96RI1); experiment: qHTS assay for small molecule agonists of farnesoid X receptor signaling (AID 588527; calls by dose curve; further: series mostly up to about 77 µM); conditions: HEK293T FXR-UAS-bla, beta-lactamase ratio, 16 h; hits give high values
Outline: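 Quantitative HTS used FXR-UAS-bla HEK293T cells with 16 h compound incubation at 37 C. EC50 values came from concentration-response curves normalized to chenodeoxycholic acid.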

[15] = Quantitative high throughput screen for delayed death inhibitors of the malarial parasite plastid, 96 hour incubation (AID 488745); further: potency means the concentration at half of the fitted maximal effect; nearly all actives have a fitted effect of over 70% in size
Outline: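 Growth of reporter-bearing P. falciparum in red cells is measured after 96 h with compound, covering two erythrocytic cycles. Luminescence from the integrated luciferase serves as the growth signal.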

Thyroid hormone receptor beta (Homo sapiens), sequence (P10828 whole entry, looked up): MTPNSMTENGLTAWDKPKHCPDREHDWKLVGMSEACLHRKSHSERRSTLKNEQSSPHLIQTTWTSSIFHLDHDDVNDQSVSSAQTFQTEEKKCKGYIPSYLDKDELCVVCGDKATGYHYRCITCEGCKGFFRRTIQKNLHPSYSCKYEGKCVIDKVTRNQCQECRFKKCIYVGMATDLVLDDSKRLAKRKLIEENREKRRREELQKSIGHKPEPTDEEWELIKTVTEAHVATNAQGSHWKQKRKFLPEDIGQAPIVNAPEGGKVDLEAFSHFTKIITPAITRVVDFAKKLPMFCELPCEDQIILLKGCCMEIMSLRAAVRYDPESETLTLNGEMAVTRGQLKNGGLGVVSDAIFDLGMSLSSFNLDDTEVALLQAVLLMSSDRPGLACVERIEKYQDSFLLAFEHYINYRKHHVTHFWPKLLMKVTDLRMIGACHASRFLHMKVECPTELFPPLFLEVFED
Nuclear receptor subfamily 1 group I member 2 (Homo sapiens), sequence (O75469 whole entry, looked up): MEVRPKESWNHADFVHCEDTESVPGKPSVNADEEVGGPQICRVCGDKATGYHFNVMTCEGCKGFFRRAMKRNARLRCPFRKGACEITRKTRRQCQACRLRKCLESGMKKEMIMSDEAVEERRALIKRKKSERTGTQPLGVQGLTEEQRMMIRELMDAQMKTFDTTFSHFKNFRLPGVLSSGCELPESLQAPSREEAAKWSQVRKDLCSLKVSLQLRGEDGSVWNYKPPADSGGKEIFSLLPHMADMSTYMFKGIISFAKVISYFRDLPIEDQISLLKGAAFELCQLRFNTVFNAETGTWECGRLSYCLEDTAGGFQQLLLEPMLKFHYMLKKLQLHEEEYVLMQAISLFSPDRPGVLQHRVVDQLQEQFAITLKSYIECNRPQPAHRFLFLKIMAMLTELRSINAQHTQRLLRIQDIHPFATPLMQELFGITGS
Tumor necrosis factor (Homo sapiens), sequence (P01375 whole entry, looked up): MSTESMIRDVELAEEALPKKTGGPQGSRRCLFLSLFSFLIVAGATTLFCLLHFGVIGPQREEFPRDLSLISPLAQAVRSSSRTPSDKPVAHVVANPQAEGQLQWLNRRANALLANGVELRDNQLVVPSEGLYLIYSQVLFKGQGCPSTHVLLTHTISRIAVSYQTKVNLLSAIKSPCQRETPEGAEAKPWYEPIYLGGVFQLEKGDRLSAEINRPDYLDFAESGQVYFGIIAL
Nuclear receptor ROR-gamma (Homo sapiens), sequence (P51449 whole entry, looked up): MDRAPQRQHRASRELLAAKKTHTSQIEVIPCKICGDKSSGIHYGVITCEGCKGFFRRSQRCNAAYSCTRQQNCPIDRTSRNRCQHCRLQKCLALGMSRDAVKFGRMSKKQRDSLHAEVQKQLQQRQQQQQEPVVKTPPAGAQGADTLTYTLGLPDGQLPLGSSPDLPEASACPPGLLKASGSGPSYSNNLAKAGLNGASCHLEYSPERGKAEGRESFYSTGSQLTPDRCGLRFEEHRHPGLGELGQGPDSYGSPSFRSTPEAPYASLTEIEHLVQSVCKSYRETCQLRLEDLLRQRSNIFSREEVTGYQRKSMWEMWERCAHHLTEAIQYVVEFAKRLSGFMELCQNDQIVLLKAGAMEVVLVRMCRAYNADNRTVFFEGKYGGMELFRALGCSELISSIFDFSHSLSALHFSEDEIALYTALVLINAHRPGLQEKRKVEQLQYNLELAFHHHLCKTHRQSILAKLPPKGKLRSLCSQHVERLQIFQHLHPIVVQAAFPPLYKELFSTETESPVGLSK
Cytochrome P450 2D6 (Homo sapiens), sequence (P10635 whole entry, looked up): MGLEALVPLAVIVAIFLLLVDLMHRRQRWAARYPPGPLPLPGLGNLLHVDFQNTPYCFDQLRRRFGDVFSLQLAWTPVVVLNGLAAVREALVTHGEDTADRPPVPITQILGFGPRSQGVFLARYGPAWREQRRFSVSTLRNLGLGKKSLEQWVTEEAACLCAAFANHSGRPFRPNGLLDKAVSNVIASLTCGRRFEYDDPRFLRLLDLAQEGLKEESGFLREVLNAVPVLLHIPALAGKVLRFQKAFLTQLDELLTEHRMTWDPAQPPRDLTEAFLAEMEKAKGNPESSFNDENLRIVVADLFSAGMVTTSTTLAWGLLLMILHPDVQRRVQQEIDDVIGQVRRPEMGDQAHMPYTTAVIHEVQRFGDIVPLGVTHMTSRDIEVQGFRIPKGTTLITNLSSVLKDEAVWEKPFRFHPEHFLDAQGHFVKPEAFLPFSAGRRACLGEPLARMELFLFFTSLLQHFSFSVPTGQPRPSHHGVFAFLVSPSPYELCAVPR
Peroxisome proliferator-activated receptor gamma (Homo sapiens), sequence (P37231 whole entry, looked up): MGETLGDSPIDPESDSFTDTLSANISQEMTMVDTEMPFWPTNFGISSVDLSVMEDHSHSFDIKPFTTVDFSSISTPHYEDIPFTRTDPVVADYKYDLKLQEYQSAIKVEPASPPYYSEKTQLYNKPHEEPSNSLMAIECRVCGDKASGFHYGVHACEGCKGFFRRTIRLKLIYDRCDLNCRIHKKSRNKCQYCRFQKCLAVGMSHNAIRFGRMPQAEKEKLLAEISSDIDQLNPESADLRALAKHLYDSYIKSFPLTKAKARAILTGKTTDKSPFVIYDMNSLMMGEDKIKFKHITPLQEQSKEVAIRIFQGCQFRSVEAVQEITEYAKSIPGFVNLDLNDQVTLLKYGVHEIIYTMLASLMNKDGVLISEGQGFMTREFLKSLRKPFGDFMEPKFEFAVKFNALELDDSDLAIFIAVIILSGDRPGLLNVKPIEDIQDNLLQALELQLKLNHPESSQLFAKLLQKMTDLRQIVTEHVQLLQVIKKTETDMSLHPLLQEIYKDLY
Cytochrome P450 2C19 (Homo sapiens), sequence (P33261 whole entry, looked up): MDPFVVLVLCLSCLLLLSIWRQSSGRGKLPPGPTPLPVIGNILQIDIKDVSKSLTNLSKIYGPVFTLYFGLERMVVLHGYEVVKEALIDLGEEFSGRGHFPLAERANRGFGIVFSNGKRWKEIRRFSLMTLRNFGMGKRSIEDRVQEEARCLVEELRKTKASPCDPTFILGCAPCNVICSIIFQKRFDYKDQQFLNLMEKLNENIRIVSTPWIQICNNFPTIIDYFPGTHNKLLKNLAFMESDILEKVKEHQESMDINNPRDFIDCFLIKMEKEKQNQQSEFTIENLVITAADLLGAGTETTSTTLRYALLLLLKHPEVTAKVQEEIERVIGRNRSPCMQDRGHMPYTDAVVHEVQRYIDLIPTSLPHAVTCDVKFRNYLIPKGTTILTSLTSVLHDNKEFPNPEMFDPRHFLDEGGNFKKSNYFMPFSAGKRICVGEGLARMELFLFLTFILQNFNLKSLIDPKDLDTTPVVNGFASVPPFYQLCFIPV
Voltage-gated inwardly rectifying potassium channel KCNH2 (Homo sapiens), sequence (Q12809 whole entry, looked up): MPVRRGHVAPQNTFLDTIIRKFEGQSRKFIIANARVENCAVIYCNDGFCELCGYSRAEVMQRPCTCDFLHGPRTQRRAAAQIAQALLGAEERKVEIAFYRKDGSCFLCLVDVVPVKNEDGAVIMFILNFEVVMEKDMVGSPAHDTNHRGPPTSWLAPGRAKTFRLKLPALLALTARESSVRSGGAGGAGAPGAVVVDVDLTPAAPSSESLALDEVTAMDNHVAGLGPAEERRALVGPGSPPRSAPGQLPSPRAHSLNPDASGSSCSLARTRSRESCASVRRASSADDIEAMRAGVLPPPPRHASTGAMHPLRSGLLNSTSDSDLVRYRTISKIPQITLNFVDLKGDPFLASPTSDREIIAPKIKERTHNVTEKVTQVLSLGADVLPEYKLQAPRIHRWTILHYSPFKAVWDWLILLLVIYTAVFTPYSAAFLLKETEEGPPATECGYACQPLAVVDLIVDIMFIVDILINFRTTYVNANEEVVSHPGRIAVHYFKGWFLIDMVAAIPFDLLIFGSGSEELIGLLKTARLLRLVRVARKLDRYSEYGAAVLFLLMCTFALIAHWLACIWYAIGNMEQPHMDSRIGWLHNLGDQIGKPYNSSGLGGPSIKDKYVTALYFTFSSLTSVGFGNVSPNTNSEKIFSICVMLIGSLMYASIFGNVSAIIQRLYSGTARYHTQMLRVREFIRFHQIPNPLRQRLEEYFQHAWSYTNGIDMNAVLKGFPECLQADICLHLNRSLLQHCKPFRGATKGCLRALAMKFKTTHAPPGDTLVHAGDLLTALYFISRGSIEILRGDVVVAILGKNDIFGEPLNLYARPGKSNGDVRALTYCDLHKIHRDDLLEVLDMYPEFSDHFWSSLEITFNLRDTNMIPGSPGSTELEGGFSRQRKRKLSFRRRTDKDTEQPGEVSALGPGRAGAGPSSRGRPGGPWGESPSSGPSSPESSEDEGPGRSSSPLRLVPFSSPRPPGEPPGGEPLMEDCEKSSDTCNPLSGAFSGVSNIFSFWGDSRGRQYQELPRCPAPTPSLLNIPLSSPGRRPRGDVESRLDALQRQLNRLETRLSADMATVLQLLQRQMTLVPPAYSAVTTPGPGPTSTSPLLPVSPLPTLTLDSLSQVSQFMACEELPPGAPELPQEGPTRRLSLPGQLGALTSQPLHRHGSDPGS
Cytochrome P450 2C9 (Homo sapiens), sequence (P11712 whole entry, looked up): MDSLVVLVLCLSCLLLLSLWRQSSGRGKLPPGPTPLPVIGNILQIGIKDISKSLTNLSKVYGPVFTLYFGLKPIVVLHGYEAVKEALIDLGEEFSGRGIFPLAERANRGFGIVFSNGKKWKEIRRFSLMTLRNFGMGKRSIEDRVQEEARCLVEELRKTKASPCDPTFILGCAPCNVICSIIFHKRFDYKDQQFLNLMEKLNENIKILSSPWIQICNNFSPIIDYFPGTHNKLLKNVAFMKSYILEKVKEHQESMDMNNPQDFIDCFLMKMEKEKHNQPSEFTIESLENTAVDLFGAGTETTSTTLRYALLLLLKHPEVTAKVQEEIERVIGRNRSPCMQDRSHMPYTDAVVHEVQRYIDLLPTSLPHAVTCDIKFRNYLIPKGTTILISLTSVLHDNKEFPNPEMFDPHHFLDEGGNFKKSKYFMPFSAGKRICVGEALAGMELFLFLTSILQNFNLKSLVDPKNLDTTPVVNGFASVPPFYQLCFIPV

Compound: COC1=CC(=O)OC(CCc2ccccc2)C1 (stereo unspecified)
- Potency [1]: > 92 µM
- outcome [2]: inactive
- Potency [3]: inactive
- Potency [4]: inactive
- outcome [5]: inactive
- outcome [6]: inactive
- Potency [7]: inactive
- outcome [8]: inactive
- Potency [9]: inactive
- Potency [10]: inactive
- Potency [11]: inactive
- Potency [12]: 14.1 µM (active)
- Potency [13]: inactive

Compound: C=C[C@H]1CN2CCc3c([nH]c4ccccc34)[C@H]2C[C@@H]1/C(=C\OC)C(=O)OC
- Potency [11]: 3.16 µM (active)
- Potency [12]: 7.08 µM (active)

Compound: COC1=C[C@@]23CCN(C)[C@H](Cc4ccc(OC)c(O)c42)C3=CC1=O
- Potency [11]: inactive
- Potency [12]: inactive

Compound: C=C[C@H]1CN2CC[C@@]3(C(=O)Nc4ccccc43)[C@@H]2C[C@@H]1/C(=C\OC)C(=O)OC
- Potency [10]: inactive
- Potency [11]: inactive

Compound: COC(=O)C1=CO[C@@H](C)[C@@H]2CN3CC[C@@]4(C(=O)Nc5ccccc54)[C@@H]3CC12 (stereo partly specified)
- Potency [10]: inactive
- Potency [11]: inactive
- Potency [12]: inactive
- Potency [13]: 10 µM (active)

Compound: O=S(=O)(O)O
- Potency [11]: inactive
- Potency [12]: inactive
- Potency [13]: inactive

Compound: COc1cc2c(cc1O)CC1NCCc3cc(OC)c(OC)c-2c31 (stereo unspecified)
- Potency [10]: 6.31 µM (active)
- Potency [13]: inactive

Compound: COc1cc2c(cc1O)C[C@H]1c3c(cc(OC)c(O)c3-2)CCN1C
- Potency [10]: 5.01 µM (active)
- Potency [12]: 3.98 µM (active)
- Potency [13]: inactive

Compound: CC1=C2[C@H](/C=C(\C)C(=O)O)CC[C@@H](C)[C@H]2CC1
- activation [14]: -3.32%

Compound: S=C(S)N1CCCC1
- Potency [15]: 5.86 µM (active)

Compound: CC(=O)O[C@H]1C[C@@H]2CCC3C(CC[C@@]4(C)[C@H]3C[C@H]([N+]3(C)CCCCC3)[C@@H]4OC(C)=O)[C@@]2(C)C[C@@H]1[N+]1(C)CCCCC1 (stereo partly specified)
- Potency [15]: 13.1 µM (active)

Compound: OCC(Br)CBr (stereo unspecified)
- Potency [1]: > 92 µM
- outcome [2]: inactive
- Potency [3]: inactive
- Potency [4]: inactive
- activation [14]: 0.562%
- outcome [5]: inactive
- Potency [7]: inactive
- outcome [8]: inactive
- Potency [9]: inactive

Compound: O=NN(c1ccccc1)c1ccccc1
- Potency [1]: > 92 µM
- outcome [2]: inactive
- Potency [3]: inactive
- Potency [4]: inactive
- activation [14]: -0.746% and 1.47%
- outcome [5]: inactive
- outcome [6]: inactive
- Potency [7]: inactive
- outcome [8]: inactive
- Potency [9]: inactive

Compound: C=CC(C)(CCC=C(C)C)OC(C)=O (stereo unspecified)
- activation [14]: -2.23%

Compound: CCCCCCCCCCCCCC(=O)O
- activation [14]: 0.574%

Compound: Cc1ccccc1N
- Potency [1]: > 92 µM
- outcome [2]: inactive
- Potency [3]: inactive
- Potency [4]: inactive
- outcome [6]: inactive
- outcome [8]: inactive
- Potency [9]: inactive

Compound: Cc1cccc([N+](=O)[O-])c1
- Potency [1]: > 92 µM
- outcome [2]: inactive
- Potency [3]: inactive
- Potency [4]: inactive
- activation [14]: -1.63% and -0.0408%
- outcome [5]: inactive
- Potency [7]: inactive
- outcome [8]: inactive

Compound: C=CCc1ccc(OC)c(OC)c1
- activation [14]: 0.141%
